# From PubChem BioAssay (NCATS)
# Results filed as inconclusive are left out. A call without a number means that no potency is given here. Calls of active or inactive are those of the source. The call rests on the fitted dose curve; in most records, active means well fitted inhibition curve with a large enough effect; inconclusive means small, poorly fitted or top-dose-only effect; inactive means flat fitted curve, though single readings scatter.
# Test system: Zika virus NS2B-NS3 protease
# Assay: Primary screen GU AMC qHTS for Zika virus inhibitors (AID 1347154); further: nearly all actives have a fitted effect of over 70% in size
# Conditions: Zika NS2B-NS3 unlinked protease, AMC fluorogenic substrate; series mostly up to 54.1 µM
# Procedure, shortened: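 Unlinked Zika NS2B hydrophilic domain–NS3 protease complex at 25 nM in 10 mM Tris-HCl pH 8.0, 0.01% Tween 20, with an AMC peptide substrate. Fluorescence change (340/450 nm) over 15 min at room temperature, normalized to controls, fitted to 4-parameter Hill.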
row,Structure (SMILES),Potency
1,C[C@@H](O)[C@H]1C(=O)N2C(C(=O)OCOC(=O)C(C)(C)C)=C(SC3CN(C4=NCCS4)C3)[C@H](C)[C@H]12,inactive
2,CCc1cc(-c2n[nH]c(C)c2-c2ccc3c(c2)OCCO3)c(O)cc1O,inactive
3,CCOC(=O)[C@@H](N)CCC(=O)N[C@@H](CSCc1ccccc1)C(=O)N[C@@H](C(=O)OCC)c1ccccc1,inactive
4,COc1cc(N2CCN(C)CC2)ccc1Nc1nc(N)c(C(=O)c2c(Cl)cccc2Cl)s1,inactive
5,CCC[C@@H](NC(=O)[C@@H]1[C@H]2CCC[C@@H]2CN1C(=O)[C@@H](NC(=O)[C@@H](NC(=O)c1cnccn1)C1CCCCC1)C(C)(C)C)C(=O)C(=O)NC1CC1,inactive
6,Cc1[nH]c(C=C2C(=O)Nc3ccc(S(=O)(=O)N(C)c4cccc(Cl)c4)cc32)c(C)c1C(=O)N1CCN(C)CC1,inactive
7,CC=C1C2C=C(C)CC1(N)c1ccc(=O)[nH]c1C2 (configuration not stated),inactive
8,CCNC(=O)CCCC=CC[C@@H]1[C@H](C=CC(O)CCc2ccccc2)[C@@H](O)C[C@@H]1O (some centres not stated),inactive
9,COc1cc2ncn(-c3cc(OCc4ccccc4S(C)(=O)=O)c(C#N)s3)c2cc1OC,inactive
10,CC(C)[C@H](O)C(=O)N[C@@H](C)C(=O)N[C@@H]1C(=O)N(C)CCc2ccccc21,inactive
11,Cc1cc2nc3c(=O)[nH]c(=O)nc-3n(CC(O)C(O)C(O)CO)c2cc1C (configuration not stated),inactive
12,NCC1CCC(C(=O)O)CC1 (configuration not stated),inactive
13,CNC(=O)[C@H](Cc1ccccc1)NC(=O)[C@H](CC(C)C)[C@H](CSc1cccs1)C(=O)NO,inactive
14,CN1CCC[C@H]1CCO[C@](C)(c1ccccc1)c1ccc(Cl)cc1,inactive
15,NC[C@H]1O[C@H](O[C@@H]2[C@@H](O)[C@@H](O[C@H]3O[C@H](CO)[C@@H](O)[C@H](N)[C@@H]3O)[C@H](N)C[C@@H]2N)[C@H](O)[C@@H](O)[C@H]1O,inactive
16,C[C@]12CCC3=C4CCC(=O)C=C4CC[C@@H]3[C@H]1CC[C@@]2(O)CC#N,inactive
17,COc1cc2c(cc1OC)CC(=O)N(CCCN(C)C[C@H]1Cc3cc(OC)c(OC)cc31)CC2,inactive
18,COc1ccc(-c2cc(=O)c3c(O)cc(O[C@@H]4O[C@H](CO[C@@H]5O[C@@H](C)[C@H](O)[C@@H](O)[C@@H]5O)[C@@H](O)[C@H](O)[C@@H]4O)cc3o2)cc1O,inactive
19,CN(CC=CC#CC(C)(C)C)Cc1cccc2ccccc12,inactive

row,Structure (SMILES),Potency
1,COc1ccc(CCN(C)CCCOc2ccc(S(=O)(=O)c3[nH]c4ccccc4c3C(C)C)cc2)cc1OC,inactive
2,CN1CCN2c3ncccc3Cc3ccccc3C2C1 (configuration not stated),inactive
3,CN1C(=O)C[C@H](C(=O)N[C@@H](Cc2cnc[nH]2)C(=O)N2CCC[C@@H]2C(N)=O)NC1=O,inactive
4,NC(=O)c1nnn(Cc2cc(Cl)c(C(=O)c3ccc(Cl)cc3)c(Cl)c2)c1N,inactive
5,CCN(CC)CCCCNc1nc2cc(Cl)c(Cl)cc2nc1-c1ccc(-c2cccs2)s1,inactive
6,CC(C)=CCCC(C)=CCCC(C)=CCCC(C)=CCCC(C)=CCCC(C)=CCCC(C)=CCCC(C)=CCCC(C)=CCO,inactive
7,CN(C)N=Nc1nc[nH]c1C(N)=O,inactive
8,O=c1[nH]c(=O)n([C@H]2C[C@@H](O)[C@@H](CO)O2)cc1C(F)(F)F,inactive
9,C[C@@H]1[C@H](C)CC[C@]2(C(=O)O)CC[C@]3(C)C(=CC[C@@H]4[C@@]5(C)CC[C@H](O)C(C)(C)[C@H]5CC[C@]43C)[C@@H]12,inactive
10,CC(=O)O[C@]1(C(C)=O)CC[C@H]2[C@@H]3C=C(Cl)C4=CC(=O)[C@@H]5C[C@H]5[C@]4(C)[C@@H]3CC[C@@]21C,inactive
11,COc1ccc2ccc(=O)oc2c1CC=C(C)C,inactive
12,CCC(=O)NCC[C@@H]1CCc2ccc3c(c21)CCO3,inactive
13,COc1cc2nc(-c3cc(F)ccc3O)nc(N[C@@H]3CNC[C@@H]3C(C)(C)O)c2cc1OC,inactive
14,COc1cc2nccc(Oc3ccc(NC(=O)Nc4ccc(F)cc4F)c(F)c3)c2cc1OC,inactive
15,CCCCN(CCCC)CC(O)c1cc(Cl)cc2c1-c1ccc(Cl)cc1C2=Cc1ccc(Cl)cc1 (configuration not stated),inactive
16,N[C@@H](CC(=O)N1CCn2c(nnc2C(F)(F)F)C1)Cc1cc(F)c(F)cc1F,inactive
17,CC(C)N(CCCNC(=O)Nc1ccc(C(C)(C)C)cc1)C[C@H]1O[C@@H](n2cc(Br)c3c(N)ncnc32)[C@H](O)[C@H]1O,inactive
18,CCC(=C(CC)c1ccc(O)cc1)c1ccc(O)cc1,inactive
